Test results as given in PubChem BioAssay (NCI).
Compounds without any hit were thinned out: in the full panel of roughly 83,000, 20% have a hit.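 Compound tested at a single concentration for 48 hours in 96-well plates; a percent growth value below 10 was scored as active.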 Unmarked numbers belong to inactive results. Active and inactive are the calls of the source.

Assays:
Test in all cases: NCI-60 one-dose screen, 48 h (100 = growth as untreated, 0 = no growth, -100 = all killed)
Conditions in all cases: 10 µM unless noted
[1] = tested on: SR leukemia
[2] = tested on: RPMI-8226 leukemia
[3] = tested on: OVCAR-8 ovarian
[4] = tested on: OVCAR-5 ovarian
[5] = tested on: OVCAR-4 ovarian
[6] = tested on: SK-OV-3 ovarian
[7] = tested on: IGROV1 ovarian
[8] = tested on: OVCAR-3 ovarian
[9] = tested on: HS 578T breast
[10] = tested on: NCI/ADR-RES ovarian
[11] = tested on: T-47D breast
[12] = tested on: MDA-MB-435 melanoma
[13] = tested on: SW-620 colon
[14] = tested on: MCF7 breast
[15] = tested on: HCT-116 colon
[16] = tested on: HCC-2998 colon
[17] = tested on: KM12 colon
[18] = tested on: BT-549 breast

SMILES | growth [1] [%] | growth [2] [%] | growth [3] [%] | growth [4] [%] | growth [5] [%] | growth [6] [%] | growth [7] | growth [8] [%] | growth [9] [%] | growth [10] [%] | growth [11] [%] | growth [12] | growth [13] [%] | growth [14] [%] | growth [15] [%] | growth [16] [%] | growth [17] [%] | growth [18] [%]
COC(=O)C(CC(=O)c1ccc(-c2ccccc2)cc1)c1ccccc1 (configuration not stated) | 24.2 | 88.3 | 77.5 | 84.1 | 71.6 | 85.2 | 64.7% | 10.6 | 71.7 | 17.5 | 51.9 | 5.69% (active) | 26.9 | 16.2 | 23.5 | 96.5 | 55.6 | 
CC(=O)Nc1ccc(S(=O)(=O)N2C(=O)CCC2C(=O)Nc2ccccc2)cc1 (configuration not stated) | 28 | 26.7 | 40.4 | 58.4 | 39.9 | 57.5 | 28.9% | 28.1 | 63.1 | 41.5 | 17.6 | 27.7% | 30.2 | 19.2 | 26.5 | 30.5 | 12.4 | 
Nc1c(C(=O)Nc2cccc(Cl)c2Cl)sc2nc3c(cc12)C(=O)CCC3 | 95.6 | 102 | 114 | 99.1 | 104 | 24.2 | 72.8% | 95.6 | 88.2 | 73.4 |  | 20.6% | 64 | 86.7 | 93 | 77.8 | 67.5 | 95.3
COc1ccc(N=C2NN=C(c3ccc(F)cc3)CS2)cc1OC | 53 | 74.4 | 105 | 85.7 | 103 | 104 | -11.7% (active) | 96.6 | 110 | 97.6 | 86.7 |  | 98.6 | 104 | 96.1 | 98.1 | 99.2 | 
